# Reference: PubChem BioAssay AID1839 (Johns Hopkins Ion Channel Center, 2009)
# In all, about 2,400 compounds went through this assay and about 220 (9.2%) were called active. What follows is part of a selection rich in actives, with near analogues and random picks from the rest. Values without a mark were called inactive.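 The calls were made as follows: active = signal change above the mean of dofetilide-free buffer controls plus 3 SD, so a positive margin; inactive = the rest.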
# Experiment: thallium signal changes without hERG – cell-based, CHO-K1 parental line, FluxOR thallium flux, counter-screen for hERG block protection project, confirmation (AID 1839);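 also: compounds applied alone with no dofetilide to cells lacking hERG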
# Settings: CHO-K1 parental cells, FluxOR thallium flux fluorescence; at 10 µM
row,Compound,"signal change vs control minus 3*SD hit threshold (margin above threshold, higher = more increase)"
1,C=CCn1c(=S)[nH]c2ccc(Br)cc2c1=O,-17.4%
2,O=C(Nc1ccc(-c2csc(Nc3cccc(C(F)(F)F)c3)n2)cc1)c1ccccc1,-35.7%
3,CC(NC(=O)c1ccc(F)cc1)c1ccc2c(c1)CCCC2 (configuration not stated),-12.8%
4,Cc1ccc(Nc2cc(C)nn2-c2nc(C)cc(=O)[nH]2)cc1,15.1% (active)
5,CCCOc1ccc(-c2c(=O)n(O)c3ccccc3[n+]2[O-])cc1,29.7% (active)
6,COC(=O)C1=NN(C(=O)c2ccc(C)cc2)C(O)(c2ccc(Cl)cc2)C1 (configuration not stated),46.4% (active)
7,Cc1cc(C)c(C(=O)c2ccc(C(=O)N3CCCCC3)cc2)c(C)c1,-37.3%
8,C/C(=N\Nc1nc(C)c(C)s1)c1ccc([N+](=O)[O-])cc1,-17.3%
9,CCOC(=O)C1=C(c2ccccc2)NC(=O)NC1c1ccc(OC)c(OC)c1 (configuration not stated),-32.6%
10,O=C1NC(=S)SC1=C1CCCCCC1,26% (active)
11,COc1cc(NC(=O)CCCOc2ccc(Cl)cc2Cl)c(C(=O)O)cc1OC,-17.7%
12,CCOc1ccc(C(=O)Nc2ccccc2C(=O)O)cc1,-21.4%
13,COCCn1c(=S)[nH]c2sc3c(c2c1=O)CCC(C)C3 (configuration not stated),18.3% (active)
14,CC(C)(C)C(=O)NC(=S)N1CCOCC1,-15.9%
15,COc1cc(NC(=O)c2ccccc2OCc2ccccc2)cc(OC)c1OC,-34.3%
16,COc1ccc(N(C(=O)c2ccco2)S(=O)(=O)c2cccs2)cc1,-26.1%
17,CCOC(=O)C1CCCCN1Cc1ccc(F)cc1 (configuration not stated),-18.3%
18,CCOc1ccccc1NC(=S)NC(=O)c1ccco1,-16.7%
19,Cc1cccc(NC(=O)CN2C(=O)S/C(=C\c3ccc(-c4cccc(C(=O)O)c4C)o3)C2=O)c1,-29.7%
20,Cc1ccc(/C=N/NC(=O)c2cc(-c3ccncc3)nc3ccccc23)o1,-58.7%
21,Cc1ccc(C(C)NC(=O)c2cccs2)cc1C (configuration not stated),-16.2%
22,Cc1ccccc1NC(=O)C(=O)NNC(=O)COc1ccc2ccccc2c1,-2.5%
23,CCN(CC)C(=S)NC(=O)c1ccc(Cl)cc1Cl,3.8% (active)
24,O=C(CNC(=S)NC(=O)c1ccc(Br)o1)c1ccccc1,-26.3%
25,Cc1ccc(NC(=S)NC(=O)c2ccc(-c3ccccc3)cc2)cc1,-23.5%

row,Compound,"signal change vs control minus 3*SD hit threshold (margin above threshold, higher = more increase)"
1,CCOc1ccc(N)c(SSc2cc(OCC)ccc2N)c1,-32.6%
2,Cc1cc(NC(=O)/C(C#N)=C/c2ccco2)n(-c2ccccc2)n1,-40.7%
3,CCn1c(O)c(N=NC2=NC(=O)CS2)c2ccccc21,-27%
4,NC(=O)[C@@H]1CCCN1Cc1nc(Cc2ccccc2Cl)no1,-33.1%
5,O=C(N/N=C/c1ccc(OC(F)F)cc1)C1=COCCO1,-28.8%
6,COc1ccc2nc(N3CCCCC3)c(/C=C3\SC(=S)NC3=O)cc2c1,-33%
7,S=C(NCCc1ccccc1)N/N=C/c1c(Cl)cccc1Cl,-34.7%
8,COc1cccc(NC(=O)CSCc2n[nH]c(=O)[nH]2)c1,-30%
9,CCOC(=O)c1c(C)[nH]c(C)c1S(=O)(=O)N1CCCCC1,-27.3%
10,C=CCNC(=S)Nc1sc2c(c1C(=O)OCC)CC(C)(CC)OC2 (configuration not stated),-1.5%
11,CCCCCOCC1CC(C/C(C)=N/Nc2nc(-c3ccccc3)cs2)C(=O)O1 (configuration not stated),-31.7%
12,CCOC(=O)c1sc2nc(C)nc(SCC(=O)N(C)C3CCS(=O)(=O)C3)c2c1C (configuration not stated),-20.4%
13,Cc1cccc(N/C(N)=N/c2nc(C)cc(=O)[nH]2)c1,-33%
14,Cc1cccnc1NC(=O)c1csnn1,-24.6%
15,CCOc1ccc2nc(/N=C/c3c(C)[nH]n(-c4ccccc4)c3=O)sc2c1,53.3% (active)
16,Cc1cc(-c2csc3nc[nH]c(=S)c23)cc(C)c1C,-3.4%
17,Cc1ccc(-c2c(=O)n(O)c3ccccc3[n+]2[O-])cc1,15.9% (active)
18,Cc1noc(C)c1CSc1ncnc2sc3c(c12)CCCCC3,-14.1%
19,CSc1nsc(SCC(=O)Nc2ccccc2C(=O)O)n1,-22.4%
20,CCOC(=O)N1CCN(C(=O)CN(c2ccc(OCC)cc2)S(C)(=O)=O)CC1,-29.2%
21,O=C1C2C3C=CC(C4CC34)C2C(=O)N1/N=C/c1ccc(-c2ccc(F)cc2[N+](=O)[O-])o1 (configuration not stated),-30.5%
22,COC(=O)C1=NN(C(=O)c2ccc(Cl)cc2)C(O)(c2ccccc2)C1 (configuration not stated),17.7% (active)
23,S=c1nc(C2CC2)[nH]c2ccccc12,-0.5%
24,Cn1c(=S)[nH]c2scc(-c3cccs3)c2c1=O,27.9% (active)
25,CCc1nnc(NC(=O)CSc2nc(-c3ccccc3)cc(-c3ccc(OC)cc3)c2C#N)s1,-33.2%

row,Compound,"signal change vs control minus 3*SD hit threshold (margin above threshold, higher = more increase)"
1,O=C1c2ccccc2NC(c2ccc(Br)s2)N1O (configuration not stated),15.6% (active)
2,C=CCn1c2ccccc2c(=O)c2cc(C#Cc3ccsc3)ccc21,-24.5%
3,FC(F)(F)c1cnc2c(c1)[nH]c(=S)n2-c1ccc(Cl)cc1,-16.7%
4,Cc1cccc(C(=O)NC(=S)NNC(=O)c2ccc(Cl)cc2)c1,-44.5%
5,O=c1ccc(N=Nc2ccccc2)ccc1O,27.6% (active)
6,COc1ccccc1C(=O)NNC(=O)C(=O)NC(C)(C)C,-7.1%
7,Nc1nonc1-n1nnc(C(=O)N/N=C/c2ccccn2)c1-c1ccccc1,-22.7%
8,Cc1ccc(C(C)NC(=S)NC2CCCCC2)cc1C (configuration not stated),1% (active)
9,CCOC(=O)c1ccc(Oc2cc(C)nc(SC)n2)cc1,-8.1%
10,CCOC(=O)C1=C(c2ccccc2)NC(=O)NC1c1ccc(O)c(Cl)c1 (configuration not stated),-23.2%
11,COCC(=O)NC1CC2CCC(C1)N2C(=S)Nc1ccccc1C(=O)OC (configuration not stated),-14.6%
12,COc1cccc(OCC(=O)NNC(=O)C(=O)Nc2cccc(C)c2)c1,0.8% (active)
13,CCOC(=O)NC(=O)/C(C#N)=N\Nc1ccc(Cl)cc1,-36.7%
14,S=c1[nH]c(-c2cccs2)cn1-c1ccccc1,-21.8%
15,CCOC(=O)C1=C(O)c2ccccc2C(=O)/C1=C\c1ccc(CC)cc1,-14.9%
16,S=c1nc(C2CCCCC2)n(-c2ccccc2)[nH]1,-0.7%
17,O=C(Cc1ccccc1)Nn1c(-c2ccccc2)nc2ccccc2c1=O,-21.4%
18,S=c1nc(-c2ccccc2)[nH]c2ccc(Br)cc12,52.8% (active)
19,COC(=O)Nc1c(-c2ccccc2)nc2ccccn12,-32.5%
20,O=C(Nc1nc(=S)ss1)c1ccc(Cl)cc1Cl,56.5% (active)
21,O=[N+]([O-])c1ccc(CSc2nnc(SCc3ccc(Cl)cc3)s2)cc1,-24.5%
22,CCC(=O)Nc1ccc(N2CCOCC2)c(S(=O)(=O)Nc2ccc(OC)cc2)c1,-21.7%
23,ON/C=N/C(=S)Nc1ncc(C(F)(F)F)cc1Cl,6.1% (active)
24,COc1ccc(NC(=O)C(=O)NNC(=O)COc2ccc(OC)cc2)cc1,-38%
25,CCOc1ccc(C(=O)N(CN2CCCC2=O)c2ccc(C)cc2)cc1,7.5% (active)

row,Compound,"signal change vs control minus 3*SD hit threshold (margin above threshold, higher = more increase)"
1,CCCCOC(=S)NC(=O)c1sc2ccccc2c1Cl,24.5% (active)
2,CCOc1ccc2nc(N3C(=O)/C(=C/c4ccccc4)NC3=S)sc2c1,-18.8%
3,CCOC(=O)c1c(NS(=O)(=O)Cc2ccccc2)sc2c1CCCC2,-0.7%
4,O=C1CC(O)(C(F)(F)F)Oc2c1ccc1ccccc21 (configuration not stated),-3%
5,Cc1ccc(-c2nc3ccccc3c(=O)n2O)cc1,-12.7%
6,Cc1cccc(/C=N/NC(=O)c2cc(Br)ccc2O)n1,-26.5%
7,O=C(O)c1cc(NN=C2c3ccccc3-c3ccccc32)ccc1Cl,3.2% (active)
8,Cc1c(C)c2ccc(OCC(=O)N[C@@H](Cc3ccccc3)C(=O)O)cc2oc1=O,-15.2%
9,O=c1c2cc(Br)ccc2nc(-c2ccc(Cl)cc2)n1O,48.2% (active)
10,O=C(NCC1CCCO1)c1ccc2c(=O)n(Cc3ccco3)c(SCC(=O)N3CCCC3)nc2c1 (configuration not stated),-14.7%
11,Cc1cc(=S)[nH]c2c(C)cccc12,-20%
12,Oc1c(Cl)cc(Cl)cc1C=Nc1ccc(Br)cc1,12.8% (active)
13,COc1ccc(-n2nc(C)cc2Nc2ccccc2C(=O)O)cc1,0.3% (active)
14,O=C(COC(=O)c1cc(Br)ccc1O)Nc1cccnc1Cl,-24.7%
15,CCOC(=O)c1c(-c2ccc(C)o2)csc1NC(=S)NC(=O)N(C)C,-14.3%
16,C/C(Cl)=C\Cn1c(O)c(N=NC(N)=S)c2cc(Br)ccc21,-15.7%
17,COc1ccc(C)cc1NC(=O)Nc1ccc(C(=O)N2CCCC2)cc1,-20.5%
18,CCC1(C(=O)O)NC(c2cc(OC)ccc2O)C2C(=O)N(Cc3ccccc3)C(=O)C21 (configuration not stated),-29.6%
19,O=C(NC(=S)Nc1ccccc1)c1csnn1,50.8% (active)
20,O=C(O)c1cc(N/N=C/c2ccc(-c3ccccc3)cc2)ccc1Cl,-29.5%
21,CCc1ccc2c(c1)c(N=NC1=NC(=O)CS1)c(O)n2CC,1% (active)
22,O=C(Nc1nc(-c2ccccc2)c(-c2ccccc2)o1)c1ccc(F)cc1,-18.6%
